Assay results: publication PMC12820563, “FoxP3 forms a head-to-head dimer in vivo and stabilizes its multimerization on adjacent microsatellites”
Over roughly 16,000 sequences, “rpm ratio (pull-down/input)” has its median near 0.5; the highest 2% begin near 5.5. This is one part of a sample in which the highest values are shown more often than they occur.

Each sequence was assayed against T1, MBP-FoxP3dN (Mus musculus, UniProt Q99JB6 188-423) (assay: PD-seq (MBP pull-down with sequencing); 20 mM Tris-HCl pH 7.5, 100 mM NaCl, 1.5 mM MgCl2, 0.4 uM protein, 0.1 uM dsDNA library, 30 min, room temperature, amylose pull-down; high values mean tight binding). Settings: protein: recombinant; tags: His6-MBP; chain copies: 2; dsDNA, one strand shown.
T1 sequence: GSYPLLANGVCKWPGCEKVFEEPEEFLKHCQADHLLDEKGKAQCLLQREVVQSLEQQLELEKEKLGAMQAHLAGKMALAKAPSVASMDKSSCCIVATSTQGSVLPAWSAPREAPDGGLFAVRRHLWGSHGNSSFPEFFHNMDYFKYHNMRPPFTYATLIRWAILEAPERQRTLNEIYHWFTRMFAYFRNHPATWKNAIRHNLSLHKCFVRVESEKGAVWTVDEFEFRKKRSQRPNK
How it was run: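 The N-terminus-lacking fragment of mouse FoxP3 or FoxP1 carried a His6-MBP tag and was expressed in E. coli. At 0.4 µM it was incubated with 0.1 µM Klenow-filled degenerate double-stranded DNA library for 30 min at room temperature in Tris pH 7.5 buffer with NaCl and MgCl2, and complexes were caught on amylose resin, washed three times, released with proteinase K, PCR-barcoded and Illumina-sequenced. Binding is reads-per-million enrichment of pull-down over input with replicates pooled.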

Sequence	binding signal
GATGATTGTTCTCCCAGCTGATGAATTGTAACCATCGAGTAAACAAATTTTCCTAATCTTTCTGTTCAAGCGCCATCTAC	1.1 RPM ratio (pull-down/input)
GATGATTGTTCTCCCAGCTGATGAATTAGGACATTCGAGTAAACAAATTTTCCTAATCTTTCTGTTCAAGCGCCATCTAC	0.784 RPM ratio (pull-down/input)
GATGATTGTTCTCCCAGCTGATGAATTATCAAACTCGAGTAAACAAATTTTCCTAATCTTTCTGTTCAAGCGCCATCTAC	0.363 RPM ratio (pull-down/input)
GATGATTGTTCTCCCAGCTGATGAATTTTATATATCGAGTAAACAAATTTTCCTAATCTTTCTGTTCAAGCGCCATCTAC	1.65 RPM ratio (pull-down/input)
GATGATTGTTCTCCCAGCTGATGAATTATGAAACTCGAGTAAACAAATTTTCCTAATCTTTCTGTTCAAGCGCCATCTAC	0.828 RPM ratio (pull-down/input)
GATGATTGTTCTCCCAGCTGATGAATTCGTTTTTTCGAGTAAACAAATTTTCCTAATCTTTCTGTTCAAGCGCCATCTAC	2.58 RPM ratio (pull-down/input)
GATGATTGTTCTCCCAGCTGATGAATTTGATTACTCGAGTAAACAAATTTTCCTAATCTTTCTGTTCAAGCGCCATCTAC	6.08 RPM ratio (pull-down/input)
GATGATTGTTCTCCCAGCTGATGAATTGCGTGTGTCGAGTAAACAAATTTTCCTAATCTTTCTGTTCAAGCGCCATCTAC	2.22 RPM ratio (pull-down/input)
GATGATTGTTCTCCCAGCTGATGAATTATCAGCCTCGAGTAAACAAATTTTCCTAATCTTTCTGTTCAAGCGCCATCTAC	0.468 RPM ratio (pull-down/input)
GATGATTGTTCTCCCAGCTGATGAATTATCGCATTCGAGTAAACAAATTTTCCTAATCTTTCTGTTCAAGCGCCATCTAC	6.64 RPM ratio (pull-down/input)
GATGATTGTTCTCCCAGCTGATGAATTTAGATTATCGAGTAAACAAATTTTCCTAATCTTTCTGTTCAAGCGCCATCTAC	1.31 RPM ratio (pull-down/input)
GATGATTGTTCTCCCAGCTGATGAATTGTGTTGGTCGAGTAAACAAATTTTCCTAATCTTTCTGTTCAAGCGCCATCTAC	6.68 RPM ratio (pull-down/input)
GATGATTGTTCTCCCAGCTGATGAATTCGTTAGTTCGAGTAAACAAATTTTCCTAATCTTTCTGTTCAAGCGCCATCTAC	2.91 RPM ratio (pull-down/input)
GATGATTGTTCTCCCAGCTGATGAATTGTTTTCGTCGAGTAAACAAATTTTCCTAATCTTTCTGTTCAAGCGCCATCTAC	3.95 RPM ratio (pull-down/input)
GATGATTGTTCTCCCAGCTGATGAATTTTTTTGATCGAGTAAACAAATTTTCCTAATCTTTCTGTTCAAGCGCCATCTAC	0.23 RPM ratio (pull-down/input)
GATGATTGTTCTCCCAGCTGATGAATTTGTTTACTCGAGTAAACAAATTTTCCTAATCTTTCTGTTCAAGCGCCATCTAC	6.49 RPM ratio (pull-down/input)
GATGATTGTTCTCCCAGCTGATGAATTACTATCGTCGAGTAAACAAATTTTCCTAATCTTTCTGTTCAAGCGCCATCTAC	0.509 RPM ratio (pull-down/input)
GATGATTGTTCTCCCAGCTGATGAATTATTCAACTCGAGTAAACAAATTTTCCTAATCTTTCTGTTCAAGCGCCATCTAC	0.381 RPM ratio (pull-down/input)
GATGATTGTTCTCCCAGCTGATGAATTATTCTGCTCGAGTAAACAAATTTTCCTAATCTTTCTGTTCAAGCGCCATCTAC	0.328 RPM ratio (pull-down/input)
GATGATTGTTCTCCCAGCTGATGAATTCTGTTGTTCGAGTAAACAAATTTTCCTAATCTTTCTGTTCAAGCGCCATCTAC	7.51 RPM ratio (pull-down/input)
GATGATTGTTCTCCCAGCTGATGAATTGTTTTCCTCGAGTAAACAAATTTTCCTAATCTTTCTGTTCAAGCGCCATCTAC	4.78 RPM ratio (pull-down/input)

Sequence	binding signal
GATGATTGTTCTCCCAGCTGATGAATTCCGCACTTCGAGTAAACAAATTTTCCTAATCTTTCTGTTCAAGCGCCATCTAC	1.22 RPM ratio (pull-down/input)
GATGATTGTTCTCCCAGCTGATGAATTGTTCGACTCGAGTAAACAAATTTTCCTAATCTTTCTGTTCAAGCGCCATCTAC	0.414 RPM ratio (pull-down/input)
GATGATTGTTCTCCCAGCTGATGAATTATGCGCCTCGAGTAAACAAATTTTCCTAATCTTTCTGTTCAAGCGCCATCTAC	2.82 RPM ratio (pull-down/input)
GATGATTGTTCTCCCAGCTGATGAATTCGCATCTTCGAGTAAACAAATTTTCCTAATCTTTCTGTTCAAGCGCCATCTAC	5.81 RPM ratio (pull-down/input)
GATGATTGTTCTCCCAGCTGATGAATTTTGTTCTTCGAGTAAACAAATTTTCCTAATCTTTCTGTTCAAGCGCCATCTAC	1.21 RPM ratio (pull-down/input)
GATGATTGTTCTCCCAGCTGATGAATTAGCACTTTCGAGTAAACAAATTTTCCTAATCTTTCTGTTCAAGCGCCATCTAC	0.435 RPM ratio (pull-down/input)
GATGATTGTTCTCCCAGCTGATGAATTATGAATCTCGAGTAAACAAATTTTCCTAATCTTTCTGTTCAAGCGCCATCTAC	2.3 RPM ratio (pull-down/input)
GATGATTGTTCTCCCAGCTGATGAATTGTTTACGTCGAGTAAACAAATTTTCCTAATCTTTCTGTTCAAGCGCCATCTAC	7.65 RPM ratio (pull-down/input)
GATGATTGTTCTCCCAGCTGATGAATTCGTATATTCGAGTAAACAAATTTTCCTAATCTTTCTGTTCAAGCGCCATCTAC	2.61 RPM ratio (pull-down/input)
GATGATTGTTCTCCCAGCTGATGAATTTTTCCGTTCGAGTAAACAAATTTTCCTAATCTTTCTGTTCAAGCGCCATCTAC	0.238 RPM ratio (pull-down/input)
GATGATTGTTCTCCCAGCTGATGAATTGTTTTGGTCGAGTAAACAAATTTTCCTAATCTTTCTGTTCAAGCGCCATCTAC	3.65 RPM ratio (pull-down/input)
GATGATTGTTCTCCCAGCTGATGAATTCGCATGTTCGAGTAAACAAATTTTCCTAATCTTTCTGTTCAAGCGCCATCTAC	1.95 RPM ratio (pull-down/input)
GATGATTGTTCTCCCAGCTGATGAATTTGTGTGTTCGAGTAAACAAATTTTCCTAATCTTTCTGTTCAAGCGCCATCTAC	5.99 RPM ratio (pull-down/input)
GATGATTGTTCTCCCAGCTGATGAATTATGTAATTCGAGTAAACAAATTTTCCTAATCTTTCTGTTCAAGCGCCATCTAC	3.03 RPM ratio (pull-down/input)
GATGATTGTTCTCCCAGCTGATGAATTACTCTGCTCGAGTAAACAAATTTTCCTAATCTTTCTGTTCAAGCGCCATCTAC	0.3 RPM ratio (pull-down/input)
GATGATTGTTCTCCCAGCTGATGAATTACGTTGGTCGAGTAAACAAATTTTCCTAATCTTTCTGTTCAAGCGCCATCTAC	1.3 RPM ratio (pull-down/input)
GATGATTGTTCTCCCAGCTGATGAATTAGTCTTATCGAGTAAACAAATTTTCCTAATCTTTCTGTTCAAGCGCCATCTAC	0.725 RPM ratio (pull-down/input)
GATGATTGTTCTCCCAGCTGATGAATTGCTGCATTCGAGTAAACAAATTTTCCTAATCTTTCTGTTCAAGCGCCATCTAC	6.8 RPM ratio (pull-down/input)
GATGATTGTTCTCCCAGCTGATGAATTGTTAACTTCGAGTAAACAAATTTTCCTAATCTTTCTGTTCAAGCGCCATCTAC	0.587 RPM ratio (pull-down/input)
GATGATTGTTCTCCCAGCTGATGAATTGACGTCTTCGAGTAAACAAATTTTCCTAATCTTTCTGTTCAAGCGCCATCTAC	0.448 RPM ratio (pull-down/input)
GATGATTGTTCTCCCAGCTGATGAATTTTTTGAGTCGAGTAAACAAATTTTCCTAATCTTTCTGTTCAAGCGCCATCTAC	0.237 RPM ratio (pull-down/input)

Sequence	binding signal
GATGATTGTTCTCCCAGCTGATGAATTGTTCGCATCGAGTAAACAAATTTTCCTAATCTTTCTGTTCAAGCGCCATCTAC	1.1 RPM ratio (pull-down/input)
GATGATTGTTCTCCCAGCTGATGAATTTTCCTTCTCGAGTAAACAAATTTTCCTAATCTTTCTGTTCAAGCGCCATCTAC	0.258 RPM ratio (pull-down/input)
GATGATTGTTCTCCCAGCTGATGAATTGTGGAAGTCGAGTAAACAAATTTTCCTAATCTTTCTGTTCAAGCGCCATCTAC	0.274 RPM ratio (pull-down/input)
GATGATTGTTCTCCCAGCTGATGAATTTAGTTTCTCGAGTAAACAAATTTTCCTAATCTTTCTGTTCAAGCGCCATCTAC	2.13 RPM ratio (pull-down/input)
GATGATTGTTCTCCCAGCTGATGAATTGTCCTTTTCGAGTAAACAAATTTTCCTAATCTTTCTGTTCAAGCGCCATCTAC	0.39 RPM ratio (pull-down/input)
GATGATTGTTCTCCCAGCTGATGAATTTTTCGCCTCGAGTAAACAAATTTTCCTAATCTTTCTGTTCAAGCGCCATCTAC	0.467 RPM ratio (pull-down/input)
GATGATTGTTCTCCCAGCTGATGAATTGTATCGGTCGAGTAAACAAATTTTCCTAATCTTTCTGTTCAAGCGCCATCTAC	0.882 RPM ratio (pull-down/input)
GATGATTGTTCTCCCAGCTGATGAATTTGCTTGCTCGAGTAAACAAATTTTCCTAATCTTTCTGTTCAAGCGCCATCTAC	6.22 RPM ratio (pull-down/input)
GATGATTGTTCTCCCAGCTGATGAATTTCCGTGCTCGAGTAAACAAATTTTCCTAATCTTTCTGTTCAAGCGCCATCTAC	0.332 RPM ratio (pull-down/input)
GATGATTGTTCTCCCAGCTGATGAATTTATGTTGTCGAGTAAACAAATTTTCCTAATCTTTCTGTTCAAGCGCCATCTAC	4.93 RPM ratio (pull-down/input)
GATGATTGTTCTCCCAGCTGATGAATTTGTCTTCTCGAGTAAACAAATTTTCCTAATCTTTCTGTTCAAGCGCCATCTAC	4.22 RPM ratio (pull-down/input)
GATGATTGTTCTCCCAGCTGATGAATTGAATATTTCGAGTAAACAAATTTTCCTAATCTTTCTGTTCAAGCGCCATCTAC	0.671 RPM ratio (pull-down/input)
GATGATTGTTCTCCCAGCTGATGAATTTATCCGTTCGAGTAAACAAATTTTCCTAATCTTTCTGTTCAAGCGCCATCTAC	0.58 RPM ratio (pull-down/input)
GATGATTGTTCTCCCAGCTGATGAATTCCAAATCTCGAGTAAACAAATTTTCCTAATCTTTCTGTTCAAGCGCCATCTAC	0.26 RPM ratio (pull-down/input)
GATGATTGTTCTCCCAGCTGATGAATTGCATCCTTCGAGTAAACAAATTTTCCTAATCTTTCTGTTCAAGCGCCATCTAC	5.53 RPM ratio (pull-down/input)
GATGATTGTTCTCCCAGCTGATGAATTACGCGCATCGAGTAAACAAATTTTCCTAATCTTTCTGTTCAAGCGCCATCTAC	1.54 RPM ratio (pull-down/input)
GATGATTGTTCTCCCAGCTGATGAATTGAGCCCCTCGAGTAAACAAATTTTCCTAATCTTTCTGTTCAAGCGCCATCTAC	0.983 RPM ratio (pull-down/input)
GATGATTGTTCTCCCAGCTGATGAATTGTCGCATTCGAGTAAACAAATTTTCCTAATCTTTCTGTTCAAGCGCCATCTAC	6.14 RPM ratio (pull-down/input)
GATGATTGTTCTCCCAGCTGATGAATTATCCCACTCGAGTAAACAAATTTTCCTAATCTTTCTGTTCAAGCGCCATCTAC	0.322 RPM ratio (pull-down/input)
GATGATTGTTCTCCCAGCTGATGAATTTTCGGCATCGAGTAAACAAATTTTCCTAATCTTTCTGTTCAAGCGCCATCTAC	0.816 RPM ratio (pull-down/input)
GATGATTGTTCTCCCAGCTGATGAATTGTGGTTTTCGAGTAAACAAATTTTCCTAATCTTTCTGTTCAAGCGCCATCTAC	2.03 RPM ratio (pull-down/input)
